Test results taken from PubChem BioAssay (NCI).
About 79,000 compounds went through this panel and 15% of them were active in at least one assay; those are over-represented in the sample as a whole. Calls of active or inactive are those of the source. Cut-off read from the data, not from the text of the source: active = growth inhibition above about 70%; inactive = the rest.

Legend:
[1] = NCI Yeast Anticancer Drug Screen. Data for the rad50 strain (AID 155);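 note: 0% = growth of vehicle-only cultures of the same strain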; conditions: S. cerevisiae rad50 strain growth inhibition; at 50.0 µM; active compounds read high
Method in brief: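 Genetically altered yeast (DNA repair pathway); compound treatment; growth inhibition vs vehicle ctrl.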

[2] = NCI Yeast Anticancer Drug Screen. Data for the mec2-1 strain (AID 157); conditions: S. cerevisiae mec2-1 strain, at 50.0 µM, active compounds read high
Method in brief: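 Readout is yeast growth inhibition, normalised to vehicle-treated controls, in the mec2-1 strain exposed to compound.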

[3] = NCI Yeast Anticancer Drug Screen. Data for the sgs1 mgt1 strain (AID 161);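 note: 0% = growth of cultures given vehicle only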; conditions: S. cerevisiae sgs1 mgt1 strain, at 50.0 µM, active compounds read high
Method in brief: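 This yeast growth screen uses a strain with defined DNA-repair lesions; compound-treated growth is compared with vehicle-treated growth.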

[4] = NCI Yeast Anticancer Drug Screen. Data for the cln2 rad14 strain (AID 165);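 note: 0% = growth equal to vehicle treated cultures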; conditions: S. cerevisiae cln2 rad14 strain, at 50.0 µM, active compounds read high
Method in brief: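 Relative to vehicle controls, growth inhibition of compound-treated cln2 rad14 yeast was recorded.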

[5] = NCI Yeast Anticancer Drug Screen. Data for the mlh1 rad18 strain (AID 175); conditions: S. cerevisiae mlh1 rad18 strain growth inhibition; at 50.0 µM; active compounds read high
Method in brief: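 Test agents were incubated with a yeast strain of defined genotype (DNA damage repair defect). Inhibition of growth was derived by comparison with vehicle-exposed cultures.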

[6] = NCI Yeast Anticancer Drug Screen. Data for the bub3 strain (AID 167); conditions: S. cerevisiae bub3 mutant strain, at 50.0 µM, active compounds read high
Method in brief: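 Yeast carrying a defined mutation is treated with each compound, and growth is compared with that of vehicle-exposed cells to give inhibition.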

Measured: growth inhibition

CC(=O)c1ccc2ccc3ccccc3c2c1
inactive: [1] 15.2% | [2] -0.6% | [3] 18.6% | [4] -31.1% | [5] 11.8%

O=c1nc(Oc2ccccc2)nc2ncccn12
inactive: [1] 47% | [2] 26.1% | [3] 40.5% | [4] 20.2% | [5] 65%

Nc1nc(N)c(N=Nc2ccc(C(=O)O)c(O)c2)c(N)n1
inactive: [1] 5.5% | [2] 3.5% | [3] -0.7% | [6] -11.9% | [5] 13%

C=C(CC(=O)OC)C(=O)OC
inactive: [1] 12.3% | [2] -2.9% | [3] 8.45% | [6] 4.15% | [5] 9.45%

CCOC(=O)/C(F)=C/c1cccc(C)c1
inactive: [1] -5.05% | [2] -23% | [3] -17.9% | [6] -5.45% | [5] -3.1%

NC(=O)/N=C/c1c(O)c2ccccc2oc1=O
inactive: [1] 9.6% | [2] -0.8% | [3] -11.6% | [6] -42% | [5] -3.1%

C(=C\c1cccc2ccccc12)/c1ccc(-c2ccccc2)cc1
inactive: [1] -5.9% | [2] -45% | [3] -0.75% | [6] -3.45% | [5] 5.75%

COc1ccc(Cc2cc3c(cc2OCCOC(C)=O)OCO3)cc1
inactive: [1] 16.8% | [2] 11.3% | [3] 10.4% | [6] 15.2% | [5] 23.4%

CCOC(=O)NC(=S)NC(C)c1ccccc1 (stereo not given)
inactive: [1] -10.2% | [2] 10.6% | [3] 35.5% | [6] 15% | [5] 1.15%

O=C1NC2(CCCCC2)N=C2C(Cl)CCCC12Cl (stereo not given)
inactive: [1] -22.1% | [2] -24.5% | [3] -0.7% | [6] -1.85% | [5] -8.8%

CC12C=CC(=O)C=C1CCC1C3CC(F)C(O)(C(=O)CO)C3(C)CC(O)C12F (stereo not given)
inactive: [1] -6.35% | [2] 2.25% | [3] 3.25% | [6] 14.8% | [5] 3.3%

COc1ccc(NC(=S)NN)cc1
inactive: [1] 2.95% | [2] -7.75% | [3] 18.9% | [6] 13.9% | [5] 6.2%

Cc1cc2c(c([N+](=O)[O-])c1C)C(=O)C(Br)=C(Br)C2=O
inactive: [1] 15.7% | [2] 10.4% | [3] 21.5% | [6] 5.9% | [5] 36.2%

COc1cc(C2=N/C(=C\c3cc(Cl)cc(Cl)c3O)C(=O)O2)cc(OC)c1OC
inactive: [1] -33.7% | [2] -23.6% | [3] 2.85% | [6] -2.9% | [5] -2.8%

COc1ccc(CCNC(=O)C(Sc2ccccn2)c2ccccc2)cc1OC (stereo not given)
inactive: [1] 20.6% | [2] -29.4% | [3] 5.35% | [6] 30.6% | [5] 27.8%

COC(=O)C(C(=O)C(=O)Nc1ccc(C)cc1)c1nc2ccc([N+](=O)[O-])cc2[nH]c1=O (stereo not given)
inactive: [1] 16.9% | [2] 15.2% | [3] 0.8% | [6] 22.2% | [5] 4.6%

N/N=C(\Cc1ccccc1)NN=C(N)N
inactive: [1] 13.6% | [2] -11.2% | [3] 14.8% | [6] -9.45% | [5] 20.3%

CC(=O)O[C@H]1C(=O)[C@]2(C)[C@@H](OC(=O)OCCC(O)CO)C[C@H]3OC[C@@]3(OC(C)=O)[C@H]2[C@H](OC(=O)c2ccccc2)[C@]2(O)C[C@H](OC(=O)[C@H](O)[C@@H](NC(=O)c3ccccc3)c3ccccc3)C(C)=C1C2(C)C (stereo not given in full)
inactive: [1] 1.65% | [2] -7.2% | [3] 2.25% | [6] -19.2% | [5] -0.35%

CC1(C)C2CC(=O)C1(C)C(OCc1ccccc1)C2 (stereo not given)
inactive: [1] -21.2% | [2] 12.6% | [3] 6.1% | [6] -18.1% | [5] 5.1%

Cc1c2c(c(C)c3c1C(=O)c1cc4c(cc1C3=O)OCO4)OC(C)O2
inactive: [1] -10.5% | [2] -15.5% | [3] -18.6% | [6] -47.7% | [5] -18.6%

C=C(Br)CN1CCC2(c3ccccc3)C(=O)C([Se]c3ccccc3)CCC12 (stereo not given)
inactive: [1] -5.45% | [2] 8.15% | [3] 8.9% | [6] -1.35% | [5] -0.95%

Cc1ccc(S/C=C/C(=O)Nc2ccccc2)cc1
inactive: [1] -10.8% | [2] 13.4% | [3] 7.1% | [6] 2.85% | [5] 5.6%

CC1(C)OC(=O)C=C([O-])O1.CC1(C)OC(=O)C=C([O-])O1.CC[O-].CC[O-].[Ti+4]
inactive: [1] -20.8% | [2] -36.2% | [3] 3.6% | [6] -11.7% | [5] -3.15%

O=C1N2Cc3c4ccc5c3CN3C(=O)N6Cc7c(ccc(c7CN1C6(c1ccccc1)C23c1ccccc1)OCCOCCNCCOCCO4)OCCOCCNCCOCCO5 (stereo not given)
inactive: [1] -31.1% | [2] -26.2% | [3] -34.2% | [4] 3.4% | [5] -30.1%

C=C(C)c1nc(C#N)c(N)o1
inactive: [1] 33% | [2] 5.6% | [3] -13.4% | [6] -37.8% | [5] -33.4%

O=C1NC2(CCN(CCc3ccccc3)CC2)Oc2ccccc21
inactive: [1] 28.9% | [2] -10.2% | [3] 15.7% | [6] 11.5% | [5] 11.1%

CCCn1c(C)nc2cc(C(F)(F)F)cc(N)c21
inactive: [1] 14.3% | [2] 11.4% | [3] 1.55% | [6] 17.9% | [5] 5.5%

ClCCOCOc1ccc2ccccc2c1
inactive: [1] 29.6% | [2] 23.9% | [3] 43.6% | [6] 26.6% | [5] 26.9%

O=S(=O)([N-]c1nc2ccccc2nc1-[n+]1ccccc1)c1ccccc1
inactive: [1] 14% | [2] -0.2% | [3] 14.7% | [6] -2.2% | [5] -22.6%

c1ccc2c(c1)OP1(=NP3(=NP4(=NP5(=N1)Oc1ccccc1-c1ccccc1O5)Oc1ccccc1-c1ccccc1O4)Oc1ccccc1-c1ccccc1O3)Oc1ccccc1-2
inactive: [1] 7.8% | [2] 6.3% | [3] -30.5% | [6] -1.1% | [5] 17.2%

O=c1[nH]c2ccccc2c(N=Cc2ccccc2)c1-c1ccccc1
inactive: [1] -6.95% | [2] -20.6% | [3] -4.6% | [6] -12.1% | [5] -0.4%

C=CCc1cccc(CC=C)c1OCCN(CC)CC
inactive: [1] 13.4% | [2] 17.1% | [3] 17.6% | [6] 7.3% | [5] 16.8%

O=c1[nH]c(=S)[nH]c2c1CCC2
inactive: [1] 6% | [2] 25.4% | [3] 44.2% | [6] 35.2% | [5] 24.1%

Nc1nc(N)c2nc3c(nc2n1)CCCC3
inactive: [1] -15.9% | [2] -35.7% | [3] -18.3% | [4] 8.95% | [5] -25.7%

O=C(N/N=C\c1ccccn1)Nc1ccc(N=Nc2ccccc2)cc1
inactive: [1] 6.55% | [2] -9.85% | [3] -1.65% | [6] 5.75% | [5] 4.9%

Nc1ccccc1SC1CCCCC1O (stereo not given)
inactive: [1] -4.9% | [2] 2.2% | [3] -5.3% | [4] -8.2% | [5] -7.15%

COc1ccc2cc1Oc1ccc(cc1)C[C@@H]1c3cc(c(OC)cc3CCN1C)Oc1c(OC)c(OC)cc3c1[C@@H](C2)N(C)CC3
inactive: [1] 33% | [2] -20.8% | [3] 18.6% | [6] 21.9% | [5] 31.2%

O=C(Nc1ccc(Br)cc1)OCC1CC2C=CC1C2 (stereo not given)
inactive: [1] 43.5% | [6] 33.9% | [5] 47.4%
active: [2] 70.8% | [3] 79.9%

O=C(Nc1nc(C23CC4CC(CC(C4)C2)C3)cs1)c1c(O)c2ccccc2[nH]c1=O
inactive: [1] -29.2% | [2] -23.9% | [3] -8.75% | [4] 8.95% | [5] -22.5%

O=C1C(O)=C(c2ccccc2)C(=O)N1Cc1ccccc1
inactive: [1] 7.25% | [2] -4.7% | [3] 4.55% | [6] 3.4% | [5] -6.6%

N#Cc1ccc(Cl)cc1C#N
inactive: [1] 13.4% | [2] -4.65% | [3] -2.2% | [6] 14.1% | [5] -14.3%

CN(Cc1c(O)ccc2ccccc12)Cc1c[nH]c2ccccc12
inactive: [1] 20.4% | [2] -13.8% | [3] 0.5% | [6] 6.9% | [5] 13.4%
